# Assay results published in PubChem BioAssay AID602127 (Broad Institute, 2011).
# Results with a measured potency or affinity are listed apart. Values without a mark were called inactive.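 How the source made its calls: active means every repeat test judged active, meaning a falling signal with potency within twice the top valid dose; inconclusive means repeat tests disagree on the call; inactive means every repeat test inactive, including signal moving upward.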
# Target: Cyclin-dependent kinase 2 (Homo sapiens) (UniProt P24941)
# Assay: inhibition of human CDK2/cyclin A – biochemical, cherry-picked samples, selectivity assay for Dyrk1A inhibitor project, dose response (AID 602127)
# Details: ADP-Glo luminescence, 60 min; series mostly up to 10 µM; activity change, negative = inhibition: at the top concentration
row,Structure (SMILES),"activity change, negative = inhibition"
1,Clc1ccccc1-c1ccc2ncnc(NCc3ccc4c(c3)OCO4)c2c1,-0.839%
2,c1cncc(CNc2ccnc(-c3ccc4[nH]ncc4c3)n2)c1,-3.74%
3,Brc1cc(Br)cc(CNc2nccc(-c3ccc4c(c3)OCO4)n2)c1,-3.23%
4,Cc1nc(NC(=O)c2ccccc2)sc1-c1csc(N)n1,-8.19%
5,Clc1ccc(CNc2nccc(-c3ccc4cn[nH]c4c3)n2)cc1Cl,-11.3%
6,Cc1nc(CNc2ncnc3ccc(-c4ccoc4)cc23)cs1,1.03%
7,O=C(Nc1nc(-c2ccncc2)cs1)c1ccco1,1.59%
8,c1nc(NCC2CCCC2)c2cc(-c3ccc4c(c3)OCO4)ccc2n1,7.36%
9,CN(Cc1cccs1)c1ncnc2ccc(-c3ccc4c(c3)OCO4)cc12,-1.32%
10,COc1cc(C(=O)Nc2cccc(-c3nncn3C)c2)cc(OC)c1OC,-1.46%
11,CN(C)c1ccc(-c2nccc(NCc3cccs3)n2)cc1,1.17%
12,Cc1csc(CN(C)c2ncnc3ccc(-c4ccc5c(c4)OCO5)cc23)n1,2.04%
